High-throughput results deposited in PubChem by several laboratories.
Compounds with a hit are over-represented: about 2.1% of the library has one in this group of screens.
IL1B NFkB inh = inhibitors of IL-1B driven NFkB p65 nuclear import, primary screen, imaging, HUVEC, IL-1B stimulus, high-content imaging | HUVEC IL-1B NFkB p65 nuclear translocation imaging | inhibition, % at 2 µM | 94,000 tested, 0.43% active;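 active means inhibition above about 30% together with a positive call from visual inspection of the well image, limit read from the data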;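 further: nuclear over cytoplasmic p65 intensity ratio measured by imaging; 0% = IL-1B stimulated DMSO wells and 100% = unstimulated DMSO wells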
HUVEC tox IL1B = cytotoxicity in IL-1B stimulated HUVEC, primary screen, cytotoxicity control for IL-1B NFkB translocation project, imaging, Hoechst nuclear count, IL-1B stimulus; HUVEC cell count loss; cell count reduction, % at 2 µM; 94,000 tested, 0.41% active; AID 845, 2007;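 active means cell count reduction more than 3 SD above the screen-wide mean, cut at about 70% in these data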;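 further: normalized per plate to untreated control cells as the no-loss baseline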
IL1B NFkB pot = enhancers of NFkB p65 translocation in HUVEC – imaging, IL-1B stimulus, high-content imaging, primary screen | AID 819, 2007 | 94,000 tested, 0.3% active | activation, % at 2 µM | HUVEC IL-1B NFkB p65 nuclear translocation imaging;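 active means activation above 40%, about the mean plus 3 SD, also judged a hit on visual image review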;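 further: percent activation is computed from the nuclear over cytoplasmic p65 intensity ratio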
Measles CPE = compounds protecting cells from measles virus cytopathic effect, primary screen, measles RdRp inhibitor project, single point, MLSMR library, absorbance. Measles virus-infected cells, CPE protection. protection (pct of control), % at 4 µM. 140,000 tested, 1.5% active; in the data active means protection mostly above about 24%, no sharp cut-off; inactive means mostly below about 26%
* marks the source's active call; other numbers are inactive results; / = no result given.

SMILES | IL1B NFkB inh | HUVEC tox IL1B | IL1B NFkB pot | Measles CPE
CCN(CC)CCN=Cc1c(O)n(CCC2=CCCCC2)c(=O)[nH]c1=O | 26 | 89* | -26 | 3
COc1ccc(CCNCc2ccccn2)cc1OC | 36* | -8 | -36 | 8
CN(C)C(=O)Oc1cccc(-c2cn3cc(Cl)ccc3n2)c1 | / | / | / | 45*
COc1cc2c(cc1C=O)OCO2 | / | / | / | 35*
CN(C)CCN=Cc1c(O)n(-c2cccc3ccccc23)c(=O)[nH]c1=O | -11 | -26 | 11 | 4
O=C(CNS(=O)(=O)c1ccc(Br)s1)N1CCC2(CC1)OCCO2 | -43 | 14 | 43* | 9
O=C(Cc1ccc(Br)cc1)N1CCN(Cc2ccccc2)CC1 | -23 | -23 | 23 | 86*
CCC(C)NS(=O)(=O)c1ccc(OCC(=O)N2CCN(CC)CC2)cc1 (configuration not stated) | -3 | -34 | 3 | 17
O=c1cccc2n1CC1CC2CN(Cc2cccc(Cl)c2Cl)C1 (configuration not stated) | / | / | / | 43*
CCOP(=O)(Cc1cc(C#N)oc1C)OCC | / | / | / | 2
Cc1cc(/C=C2\C(=O)NC(=O)N(c3cccc(Br)c3)C2=O)c(C)n1C | / | / | / | 39*
CC(=NCC1CCCO1)c1c(O)n(Cc2ccccc2)c(=O)[nH]c1=O (configuration not stated) | -1 | 2 | 1 | 36*
O=C(c1ccc(CNS(=O)(=O)c2ccc(Br)cc2)cc1)N1CCC2(CC1)OCCO2 | / | / | / | 12
CC(C)OCCCNC(=O)c1c(N)n(CC2CCCO2)c2nc3ccccc3nc12 (configuration not stated) | 97* | 90* | -97 | 4
CC(C)N1C(=O)/C(=C/C=C/c2ccco2)C(=O)N(Cc2ccco2)C1=O | 6 | -2 | -6 | 26*
Cc1cc(Br)ccc1N1C(=O)CC(=O)NC1=O | / | / | / | 38*
CC1C(c2cccs2)=[N+]([O-])C(C)(C(=O)c2cccs2)N1O (configuration not stated) | / | / | / | 33
N[C@@H](Cc1c[nH]c2ccccc12)c1nnc(SCc2ccccc2)o1 | -8 | -47 | 8 | 45*
O=c1c2ccccc2nc(-c2ccoc2)n1-c1ccccc1 | -7 | 0 | 7 | 4
COc1cccc(-n2c(CN3CCN(C)CC3)nc3ccc([N+](=O)[O-])cc3c2=O)c1 | / | / | / | 5
CCCC[n+]1cc(/N=C(\[O-])OC)on1 | -31 | -42 | 34 | 14
CCN(CC)CCCNC(=O)c1c(O)c2ccccc2n(Cc2ccccc2)c1=O | 6 | -20 | -6 | 77*
O=C(Nc1ccc(Cl)cc1C(=O)c1ccccc1)c1ccccc1Cl | / | / | / | 8
Cc1cc(C)c(C2=NOC(O)(C(F)(F)F)C2)c(=O)[nH]1 (configuration not stated) | 9 | 0 | -9 | 27*
COc1ccc(CC[n+]2cc(/N=C(\C)[O-])on2)cc1OC | -12 | -20 | 12 | 35*
SMILES | IL1B NFkB inh | HUVEC tox IL1B | IL1B NFkB pot | Measles CPE
CC(C)CCn1c(=O)c(C(=O)Nc2ccccc2S(N)(=O)=O)c(O)c2ccccc21 | 39* | -9 | -39 | 13
O=c1c2ccccc2nc(-c2ccco2)n1-c1cccnc1 | 4 | 84* | -4 | 23
Cn1c(C(=O)O)c(CC(=O)N2CCN(Cc3ccccc3)CC2)c2ccccc21 | -10 | 2 | 10 | 7
CN1C(=O)N(C)C(=O)C2(Cc3c(nc4ccccn4c3=O)N3CCc4ccccc4C32)C1=O (configuration not stated) | 4 | 2 | -4 | 40*
CCn1c(O)c(C=Nc2ccc(N3CCOCC3)c(Br)c2)c(=O)n(CC)c1=S | -5 | -9 | 5 | 4
CCN1CCN(C(=O)Cc2coc3ccc4ccccc4c23)CC1 | -7 | -14 | 7 | 22
O=c1cccc2n1CC1CC2CN(Cc2c(F)cccc2Cl)C1 (configuration not stated) | / | / | / | 2
CCCNS(=O)(=O)c1ccc(OCC(=O)N2CCN(C)CC2)cc1 | -25 | 88* | 25 | 7
CC1CC2(O)c3nonc3CCC2N1O (configuration not stated) | -1 | 5 | 1 | 5
COC(=O)C(O)(c1cn(C)c2ccccc12)C(F)(F)F (configuration not stated) | -4 | -12 | 4 | 46*
O=C(COc1ccc(Cl)cc1)N1CCN(Cc2ccccc2)CC1 | -43 | -17 | 43* | 10
CCOC(=O)C1=C(NC(=S)NC(=O)c2ccccc2)c2ccccc2CC12CCCC2 | / | / | / | 62*
O=C(Nc1ccc(Cl)cc1)Nc1nccs1 | 4 | 1 | -4 | 6
O=c1[nH]c(=O)n(CCC2=CCCCC2)c(O)c1C=NCc1cccnc1 | 8 | 26 | -8 | 0
Cc1cccn2c(=O)c3cc(C(=O)N4CCC5(CC4)OCCO5)n(C)c3nc12 | / | / | / | 5
CP(C)(=O)CCC(=O)O | -10 | -2 | 10 | 38*
Cc1nc2c(-c3ccccc3)c(C)nn2c(C)c1CCC(=O)N1CCC2(CC1)OCCO2 | -10 | -25 | 10 | 6
CN1C(=O)c2ccccc2Sc2ccc(C(=O)N3CCC4(CC3)OCCO4)cc21 | -157 | -3 | 157* | 12
O=c1c2ccccc2nc(-c2ccco2)n1-c1ccccn1 | -4 | 3 | 4 | 15
CCOC(=O)[C@@]1(C#N)C(c2ccc(Cl)c(Cl)c2)[C@H](C(N)=O)N2C=C(C(C)=O)C=C[C@H]21 (some centres not stated) | -9 | -4 | 9 | 13
Cc1nc2cc(-c3cccc(F)c3)nn2c(C)c1CCC(=O)N1CCC2(CC1)OCCO2 | 1 | -26 | -1 | 25*
COc1ccc(CCn2c(O)c(C=NCCCN(C)C)c(=O)[nH]c2=O)cc1OC | -16 | -3 | 16 | 6
CCN(CC)CCN=C(C)c1c(O)n(-c2ccccc2OC)c(=O)[nH]c1=O | -10 | -28 | 9 | 1
O=C(CN1CCN(Cc2ccc(Cl)cc2)C1=O)N1CCC2(CC1)OCCO2 | -19 | 0 | 19 | 2
CC1CCN2c3nc4ccccn4c(=O)c3CC3(C(=O)N(C)C(=O)N(C)C3=O)C2C1 (configuration not stated) | -7 | 18 | 7 | 29
SMILES | IL1B NFkB inh | HUVEC tox IL1B | IL1B NFkB pot | Measles CPE
CCC12C=CCN3CCC4(c5cc(Br)c(OC)cc5N(C)C4C(O)(C(=O)OC)C1OC(C)=O)C32 (configuration not stated) | -40 | -20 | 40* | 6
CN(C)C(=O)Oc1ccc(-c2cn3cc(Cl)ccc3n2)cc1 | / | / | / | 16
Cc1ccc(-n2c(/C=C/c3ccc4c(c3)OCO4)nc3ccccc3c2=O)cc1 | / | / | / | 26*
CCOP(=O)(OCC)C(NC(=O)c1ccccc1)=C(Cl)Cl | / | / | / | 6
CCOC(=O)[C@@]1(C#N)[C@@H]2C=CC(C(N)=O)=CN2[C@@H](C(N)=O)[C@@H]1c1cccc(Cl)c1 | -12 | 11 | 12 | 47*
CCn1c(O)c(C=Nc2ccc(N3CCOCC3)cc2)c(=O)n(CC)c1=S | 10 | 31 | -10 | 35*
CCN(CC)CCNC(=O)c1c(O)c2ccccc2n(Cc2ccccc2)c1=O | 4 | -1 | -4 | 1
